Compounds without any hit were thinned out: in the full panel of roughly 83,000, 20% have a hit.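 Treatment: one concentration, 48 hours, 96-well format. Scoring: percent growth, with anything below 10 considered active.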 Values without a mark were called inactive. Active and inactive are the calls of the source.
These compounds were tested on DU-145 prostate (assay: NCI-60 one-dose screen, 48 h (100 = growth as untreated, 0 = no growth, -100 = all killed)). Settings: 10 µM unless noted.

Compound	growth
C=C1C(=O)O[C@H]2[C@H]1CC/C(COC(=O)c1cc3ccccc3s1)=C\CC[C@@]1(C)O[C@@H]21	-80.6% (active)
COc1ccc(OC)c(/C=N/Nc2ncnc3c2c(C)nn3C)c1	108%
NC(=O)c1ccc(-c2c3ccccc3cc3c2ccc2ccccc23)cc1	53.3%
NNc1nc(-c2cccnc2)nc2c1sc(=S)n2-c1ccccc1	106%
CN(C)CC(C)(C)C(=O)/C=C/c1ccccc1	-46.5% [25 µM] (active)
Cc1ccc(Nc2cc(N)nc(N)n2)cc1Cl	94%
COc1ccc(CNc2c3ccccc3nc3ccccc23)cc1	48%
CN(c1cc2ncc(=O)[nH]c2cc1NC(N)=NCc1ccc(Cl)cc1)C1CCCCC1	71.7%
Cc1cccc(CNc2c3ccccc3nc3ccccc23)c1	33.9%
Fc1cc2c(cc1Cl)N(c1ncnc3ccc(-c4ccc5n[nH]nc5c4)cc13)CC2	67.1%
CC(C)c1ccc(Cc2cnc(NC(=O)c3cc(Br)cs3)s2)cc1	38.5%
O=C1Nc2ccc(C(=O)O)cc2/C1=N/c1nnc(Sc2ccccc2)s1	110%
O=C(Nc1nc2ccc(C(=O)N3CCN(/C=C/c4ccccc4)CC3)cc2s1)c1ccc(NCCc2ccccc2)c([N+](=O)[O-])c1	70.7%
O=C(c1ccncc1)N1N=C(c2ccc(Cl)cc2)C[C@H]1c1cn(-c2ccccc2)nc1-c1ccccc1	99.8%
CCc1ccc(CCCC(=O)O)cc1	102%
CSc1nc2ccccc2cc1/C=[N+](\[O-])c1ccccc1	87.7%
NC(=O)CSc1oc(-c2ccccc2)nc1S(=O)(=O)c1ccc(Br)cc1	85.6%
N#CC1=C(N)Oc2c(c(=O)[nH]c3ccc(Cl)cc23)C12C(=O)c1ccccc1C2=O	106%
CC/C(=C(/c1ccc(Cl)cc1)c1ccc(OCCN2CCCCC2)cc1)c1ccc(OC)cc1	82.8%
NC(Cc1ccc(O)c([N+](=O)[O-])c1)C(=O)O (configuration not stated)	106%
Nc1c(C(=O)Nc2ccncc2)sc2nc3c(cc12)C(O)CCC3 (configuration not stated)	96.8%
COc1ccc(NC2=C(I)C(=O)c3ncccc3C2=O)cc1	-84.2% (active)
CCOc1ccc(NC(=O)CSc2oc(-c3ccccc3)nc2S(=O)(=O)c2ccc(C)cc2)cc1	67.3%
O=S(=O)(Nc1cc(F)cc(Cl)c1)c1ccc(-c2cnc(C3CC3)o2)cc1	35.6%
CC1(C)COB(OCC(C)(C)COB2OCC(C)(C)CO2)OC1	103%
O=C(Nc1ccccc1O)c1ccc(CNC(=O)c2sccc2Nc2ccnc(C(F)(F)F)c2)cc1	46.7%
CCC(C)N(CCNc1cc(OC)cc2cccnc12)CC(C)C (configuration not stated)	112%

The compounds below were run on K-562 leukemia in the same assay as above. Settings: 10 µM unless noted.

Compound	growth
CCCCNC(=O)Oc1ccc(/C(=C(/C)Cc2ccc(OC)cc2)c2ccc(OCCN(CC)CC)cc2)cc1	3.84% (active)
Cc1nc2sc(C(=O)Nc3cccc(Br)c3)c(N)c2cc1C(O)c1ccccc1 (configuration not stated)	7.97% (active)
CCn1cc(C(=O)O)c(=O)c2cc(F)c(N3CCN(CC(=O)Nc4ccc(S(=O)(=O)Nc5nccc(C)n5)cc4)C(C)C3)c(F)c21 (configuration not stated)	105%
C#CCOc1ccc2ncnc(Nc3ccc(NC(=O)C=C)cc3)c2c1	-35.7% (active)
Nc1ncnc2c1C(c1ccc(Br)cc1)c1sc3c(F)cccc3c1O2 (configuration not stated)	99.1%
N#Cc1nc(-c2ccc(Cl)cc2)oc1S(=O)(=O)N1CCN(c2ccc(F)cc2)CC1	24.6%
CCn1c(SCC(=O)N/N=C(\C)c2ccc(Cl)cc2)nc2c1c(=O)n(C)c(=O)n2C	98%
Cc1ccc(C2=Nc3c(N)ncnc3NC(c3cccc(Nc4ccnc5cc(C(F)(F)F)ccc45)c3)C2)cc1 (configuration not stated)	5.65% (active)
CCCCCCCCCCCCCCCCCCOc1ccccc1CC(=O)OCC[N+](C)(C)C	18.6%
CC(C)C1=NOC(=O)C1=Cc1cn(-c2ccccc2)nc1-c1ccc(F)cc1	29.2%
O=C(NNC(=O)c1ccc(NC(=O)c2ccccn2)cc1)Nc1ccc([N+](=O)[O-])cc1	107%
CSc1nc2ccccc2cc1/C=C1/C=C(c2ccccc2)NC1=O	35.7%
CC(C)c1ccc(-n2c(=S)[nH]c3sc4cc(O)ccc4c3c2=O)cc1	107%
C=C1C(=O)O[C@H]2[C@H]1CC/C(COC(=O)c1cc3ccccc3s1)=C\CC[C@@]1(C)O[C@@H]21	2.38% (active)
COc1ccc(OC)c(/C=N/Nc2ncnc3c2c(C)nn3C)c1	93.2%
NC(=O)c1ccc(-c2c3ccccc3cc3c2ccc2ccccc23)cc1	14%
NNc1nc(-c2cccnc2)nc2c1sc(=S)n2-c1ccccc1	75.5%
CN(C)CC(C)(C)C(=O)/C=C/c1ccccc1	1.32% [25 µM] (active)
Cc1ccc(Nc2cc(N)nc(N)n2)cc1Cl	74.4%
COc1ccc(CNc2c3ccccc3nc3ccccc23)cc1	6.97% (active)

Compound	growth
CN(c1cc2ncc(=O)[nH]c2cc1NC(N)=NCc1ccc(Cl)cc1)C1CCCCC1	2.83% (active)
Cc1cccc(CNc2c3ccccc3nc3ccccc23)c1	1.88% (active)
Fc1cc2c(cc1Cl)N(c1ncnc3ccc(-c4ccc5n[nH]nc5c4)cc13)CC2	88.2%
CC(C)c1ccc(Cc2cnc(NC(=O)c3cc(Br)cs3)s2)cc1	18.2%
O=C1Nc2ccc(C(=O)O)cc2/C1=N/c1nnc(Sc2ccccc2)s1	96.2%
O=C(Nc1nc2ccc(C(=O)N3CCN(/C=C/c4ccccc4)CC3)cc2s1)c1ccc(NCCc2ccccc2)c([N+](=O)[O-])c1	-18.7% (active)
O=C(c1ccncc1)N1N=C(c2ccc(Cl)cc2)C[C@H]1c1cn(-c2ccccc2)nc1-c1ccccc1	90.5%
CCc1ccc(CCCC(=O)O)cc1	98.9%
CSc1nc2ccccc2cc1/C=[N+](\[O-])c1ccccc1	15.1%
NC(=O)CSc1oc(-c2ccccc2)nc1S(=O)(=O)c1ccc(Br)cc1	91.7%
N#CC1=C(N)Oc2c(c(=O)[nH]c3ccc(Cl)cc23)C12C(=O)c1ccccc1C2=O	126%
CC/C(=C(/c1ccc(Cl)cc1)c1ccc(OCCN2CCCCC2)cc1)c1ccc(OC)cc1	2.95% (active)
NC(Cc1ccc(O)c([N+](=O)[O-])c1)C(=O)O (configuration not stated)	101%
Nc1c(C(=O)Nc2ccncc2)sc2nc3c(cc12)C(O)CCC3 (configuration not stated)	88.7%
COc1ccc(NC2=C(I)C(=O)c3ncccc3C2=O)cc1	2.18% (active)
CCOc1ccc(NC(=O)CSc2oc(-c3ccccc3)nc2S(=O)(=O)c2ccc(C)cc2)cc1	53%
O=S(=O)(Nc1cc(F)cc(Cl)c1)c1ccc(-c2cnc(C3CC3)o2)cc1	17.1%
CC1(C)COB(OCC(C)(C)COB2OCC(C)(C)CO2)OC1	106%
O=C(Nc1ccccc1O)c1ccc(CNC(=O)c2sccc2Nc2ccnc(C(F)(F)F)c2)cc1	25.1%
CCC(C)N(CCNc1cc(OC)cc2cccnc12)CC(C)C (configuration not stated)	83.1%

Source: PubChem BioAssay (NCI)
